Experiment [1] is described as follows: qHTS assay to identify small molecule agonists of the estrogen related receptor signaling pathway with the pleiotropic PPARgamma coactivator (PGC) (AID 1224823). Put shortly:
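PGC/ERR reporter cells seeded 6 h, then exposed to compounds (23 nL in DMSO) for 18 h at 37 C. One-Glo luciferase luminescence read after 30 min at room temperature.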

Experiment [2] in a line: qHTS assay to identify small molecule antagonists of the estrogen related receptor (ERR) signaling pathway from Tox21 library - cell viability counter screen (AID 1224834). Also: nearly all actives have a fitted effect of over 30% in size. In short, it runs like this: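 Cytotoxicity of test substances is gauged in the same ERR cells used for the antagonist screen, after 17.5 h of compound treatment at 37 C, by CellTiter-Fluor fluorescence measured after 30 min.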

The target in experiment [3] is Luciferin 4-monooxygenase (Photinus pyralis) (UniProt P08659). The experiment can be described thus: qHTS assay to identify small molecule inhibitors of firefly luciferase (AID 1224835). Also: nearly all actives have a fitted effect of over 25% in size. Put shortly:
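Inhibition of purified Photinus luciferase is measured by luminescence. Substrate levels (D-luciferin, ATP) sit at their KM values. Each compound is tested in a concentration series.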
Background: qHTS replaces the single test concentration by a dilution series.

The nature of experiment [4]: qHTS assay to identify small molecule agonists of the constitutive androstane receptor (CAR) signaling pathway - cell viability counter screen (AID 1224836). Also: nearly all actives have a fitted effect of over 45% in size. In short, it runs like this: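 Using CellTiter-Fluor, viability of HepG2 cells harbouring hCAR and CYP2B6-2.2kb was measured following 23 h incubation with a 15-concentration compound series plus PK11195 (0.75 uM final).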

Experiment [5] in a line: qHTS assay to identify small molecule antagonists of the constitutive androstane receptor (CAR) signaling pathway - cell viability counter screen (AID 1224837). Also: nearly all actives have a fitted effect of over 45% in size. Put shortly:
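Multiplexed cytotoxicity read-out for the CAR antagonist screen: double-stable HepG2-CYP2B6-hCAR cells co-treated with 50 nM CITCO (final) and compound over 15 concentrations, incubated 23 hr, then assessed by CellTiter-Fluor fluorescence.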

The target in experiment [6] is Nuclear receptor subfamily 1 group I member 3 (Homo sapiens) (UniProt Q14994). Kind of experiment: qHTS assay to identify small molecule agonists of the constitutive androstane receptor (CAR) signaling pathway (AID 1224839). Also: nearly all actives have a fitted effect of over 15% in size. Also: potency is read from the fitted curve at half-maximal effect.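 As to activation: HepG2 cells stably carrying human CAR and a CYP2B6 luciferase reporter.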 In short, it runs like this: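 Double-stable HepG2 cells (hCAR, CYP2B6-2.2kb) seeded 4 h before compound addition. Exposure 24 h with 0.75 uM PK11195 final. Luciferase detected by ONE-Glo.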

The nature of experiment [7]: qHTS assay to identify small molecule antagonists of the estrogen related receptor signaling pathway with the pleiotropic PPARgamma coactivator (PGC) from Tox21 10K library - cell viability counter screen (AID 1224840; active = well fitted cell-killing curve with a large enough effect in the repeat runs, not every such curve was filed as active; also: nearly all actives have a fitted effect of over 40% in size). In short, it runs like this: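 Step one, plate 2,000 PGC/ERR cells per well; step two, incubate 6 h at 37 C/5% CO2; step three, pin-transfer compounds; step four, incubate 17.5 h; step five, add CellTiter-Fluor and read fluorescence after 30 min.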

The nature of experiment [8]: qHTS assay to identify small molecule antagonists of the estrogen related receptor signaling pathway with the pleiotropic PPARgamma coactivator (PGC) from Tox21 10K library (AID 1224841; call rule not given here; also: actives are mostly falling curves and most rising ones were filed inactive; nearly all actives have a fitted effect of over 50% in size). In short, it runs like this:
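Antagonism in this quantitative HTS is taken from loss of luciferase signal in PGC/ERR cells. Cells (2,000/well) are treated with compounds in DMSO after a 6 h settling period and read by One-Glo luminescence after 18 h.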

Experiment [9] deals with Thyrotropin receptor (Homo sapiens) (UniProt P16473). The experiment can be described thus: qHTS assay to identify small molecule agonists of the thyroid stimulating hormone receptor (TSHR) signaling pathway (AID 1224843; calls by dose curve; also: nearly all actives have a fitted effect of over 45% in size). In short, it runs like this: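 Screening of the Tox21 10K collection used HEK293 cells engineered with TSHR at 800 cells per well. After a 30-min room-temperature compound exposure, HTRF cAMP reagents were added and fluorescence recorded 1 h later.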

Experiment [10] in a line: qHTS assay to identify small molecule agonists of the hypoxia (HIF-1) signaling pathway - cell viability counter screen (AID 1224844; calls by dose curve; also: nearly all actives have a fitted effect of over 50% in size). In short, it runs like this:
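Tox21 10K compounds were added to HRE-bla ME-180 cells (0.5% dialyzed FBS) and incubated 17 hrs at 37C; ATP-based CellTiter-Glo luminescence then reported cell viability in the same wells.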

Experiment [11] is described as follows: qHTS assay to identify small molecule agonists of H2AX (AID 1224845; active = well fitted activation curve with a large enough effect in the signal ratio in the repeat runs, not every such curve was filed as active; the % refers to the signal ratio). In short, it runs like this: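 Phospho-H2AX Ser139 measured by HTRF (ex 320 nm; em 665 and 620 nm) after 24 hr antibody incubation. Compounds, 15 concentrations, 0.76% DMSO, were applied to CHO-K1 cells for 3hr at 37C before lysis.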
Experiment [12] is described as follows: qHTS assay to identify small molecule agonists of the hypoxia (HIF-1) signaling pathway (AID 1224846; active = well fitted activation curve with a large enough effect in the signal ratio in the repeat runs, not every such curve was filed as active; the % refers to the signal ratio). In short, it runs like this:
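Steps: seed ME-180 HRE-bla cells (2,000/well, 0.5% dialyzed FBS); incubate 5 hrs at 37C; pin-transfer compounds or DMSO; incubate 17 hrs; add LiveBLAzer B/G substrate CCF4-AM; measure reporter activation by FRET.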

The nature of experiment [13]: qHTS assay to identify small molecule agonists of H2AX - cell viability counter screen (AID 1224847; calls by dose curve; also: top concentration of the series differs between compounds; nearly all actives have a fitted effect of over 30% in size). Put shortly: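 Quantitative HTS viability measurement: CHO-K1 wild-type cells in serum (10% FBS) medium, short 3 hr drug exposure at 37C with 0.76% DMSO, CellTiter-Glo luminescent detection.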
A short description of experiment [14]: qHTS assay to identify small molecule antagonists of the estrogen related receptor (ERR) signaling pathway from Tox21 library (AID 1224848). Also: nearly all actives have a fitted effect of over 50% in size. In short, it runs like this:
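Antagonist-mode screen of the Tox21 10K library in an NTP-provided ERR reporter cell line; 18 h compound exposure at 37 C, luminescence measured with ONE-Glo.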

The nature of experiment [15]: qHTS assay to identify small molecule agonists of the estrogen related receptor (ERR) signaling pathway from Tox21 library (AID 1224849; calls by dose curve; also: nearly all actives have a fitted effect of over 15% in size). Particulars: ERR reporter cell line, ONE-Glo luciferase, 18 h; at 92.4 µM (top of the series) unless noted. In short, it runs like this: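 Agonist signal is luciferase luminescence from an ERR reporter cell line treated 18 h at 37 C with DMSO-dissolved compounds, read 30 min after ONE-Glo addition at room temperature.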

Experiment [16] is described as follows: qHTS RealTime-Glo MT Cell Viability Assay in HepG2 cells - 24 hour (AID 1224867). Also: nearly all actives have a fitted effect of over 50% in size. In short, it runs like this:
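HepG2 cells (600/well) were dispensed with RealTime-Glo reagents, incubated 5 h at 37 °C, then treated with compounds in DMSO for up to 40 h. Nonlytic NanoLuc luminescence reflecting viable cells was read at each stated time point.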

Experiment [17] is described as follows: qHTS RealTime-Glo MT Cell Viability Assay in HEK293 cells - 32 hour (AID 1224868). Put shortly: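 HEK293 cells seeded with NanoLuc/prosubstrate reagent, rested 5 h at 37 C, then dosed and kept at 37 C up to 40 h. Nonlytic real-time luminescence from viable cells read at 0, 8, 16, 24, 32 and 40 h.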
The nature of experiment [18]: A CellTox Green Cytotoxicity Assay to monitor cytotoxicity in HEK293 cells - 0 hour (AID 1224869). Also: nearly all actives have a fitted effect of over 50% in size. Put shortly: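 Cytotoxicity was tracked continuously in HEK293 cells by a DNA-binding dye excluded from viable cells. Compounds were transferred in DMSO 5 h after seeding; fluorescence was recorded at intervals up to 40 h.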
The target of experiment [19] is Nuclear receptor subfamily 1 group I member 3 (Homo sapiens) (UniProt Q14994). Kind of experiment: qHTS assay to identify small molecule antagonists of the constitutive androstane receptor (CAR) signaling pathway (AID 1224838). Also: nearly all actives have a fitted effect of over 40% in size. Put shortly:
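Compounds were titrated across 15 concentrations onto HepG2 cells double-stably expressing hCAR and a CYP2B6-2.2kb reporter, together with 50 nM CITCO (final). After 24 h at 37 C, luciferase activity was measured by luminescence.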

The nature of experiment [20]: qHTS assay to identify small molecule agonists of the estrogen related receptor signaling pathway with the pleiotropic PPARgamma coactivator (PGC) from Tox21 10K library (AID 1224842). Also: nearly all actives have a fitted effect of over 15% in size. Also: potency is read from the fitted curve at half-maximal effect. In short, it runs like this: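 Luminescence from One-Glo (30 min, room temperature) measured after PGC/ERR cells had 18 h at 37 C with pinned compound (23 nL in DMSO). Cells had been seeded at 2,000 per well and pre-incubated 6 h.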

Each structure is given as a SMILES string. Values without a mark were called inactive. Inconclusive results are not listed. Activity calls are given as the source filed them. Unless noted, calls follow the shape of the dose curve; as a rule, active = well fitted curve in the direction sought with a large enough effect in the repeat runs; inconclusive = weak or mixed curves; inactive = no such curve, though single readings can be large; an effect the other way counts as inactive or inconclusive.
% is scaled to controls: 0 for no effect and ±100 for the full control effect.

Chain of Thyrotropin receptor (Homo sapiens) (P16473 whole entry, looked up): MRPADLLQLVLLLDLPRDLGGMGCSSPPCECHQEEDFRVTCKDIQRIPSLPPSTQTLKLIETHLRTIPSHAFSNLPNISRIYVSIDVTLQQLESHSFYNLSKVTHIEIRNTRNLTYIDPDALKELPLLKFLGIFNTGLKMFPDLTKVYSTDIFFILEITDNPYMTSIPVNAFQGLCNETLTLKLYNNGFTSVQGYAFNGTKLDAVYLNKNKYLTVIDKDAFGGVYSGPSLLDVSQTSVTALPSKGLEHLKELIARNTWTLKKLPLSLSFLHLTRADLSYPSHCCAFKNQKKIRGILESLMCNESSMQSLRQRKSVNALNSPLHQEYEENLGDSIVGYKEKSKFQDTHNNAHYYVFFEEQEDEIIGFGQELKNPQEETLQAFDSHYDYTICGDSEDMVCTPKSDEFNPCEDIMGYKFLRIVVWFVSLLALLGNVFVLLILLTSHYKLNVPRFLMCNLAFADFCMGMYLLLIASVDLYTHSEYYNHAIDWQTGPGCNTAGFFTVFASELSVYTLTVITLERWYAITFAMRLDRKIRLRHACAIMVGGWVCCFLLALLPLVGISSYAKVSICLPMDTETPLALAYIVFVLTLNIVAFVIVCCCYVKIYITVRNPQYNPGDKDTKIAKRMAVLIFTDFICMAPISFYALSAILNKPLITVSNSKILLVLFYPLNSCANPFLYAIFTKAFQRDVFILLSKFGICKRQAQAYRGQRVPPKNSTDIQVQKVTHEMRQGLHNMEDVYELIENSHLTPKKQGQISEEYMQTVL
Chain of Nuclear receptor subfamily 1 group I member 3 (Homo sapiens) (Q14994 whole entry, looked up): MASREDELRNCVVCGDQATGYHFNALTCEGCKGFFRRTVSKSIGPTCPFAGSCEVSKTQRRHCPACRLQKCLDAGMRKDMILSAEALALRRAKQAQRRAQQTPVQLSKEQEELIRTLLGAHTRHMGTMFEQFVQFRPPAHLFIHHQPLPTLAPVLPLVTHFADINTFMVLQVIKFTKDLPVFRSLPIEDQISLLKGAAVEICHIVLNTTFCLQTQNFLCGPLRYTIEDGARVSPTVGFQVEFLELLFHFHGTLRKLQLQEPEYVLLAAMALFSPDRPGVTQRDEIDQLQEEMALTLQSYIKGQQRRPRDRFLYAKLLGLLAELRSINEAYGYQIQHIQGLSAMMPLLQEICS
Chain of Luciferin 4-monooxygenase (Photinus pyralis) (P08659 whole entry, looked up): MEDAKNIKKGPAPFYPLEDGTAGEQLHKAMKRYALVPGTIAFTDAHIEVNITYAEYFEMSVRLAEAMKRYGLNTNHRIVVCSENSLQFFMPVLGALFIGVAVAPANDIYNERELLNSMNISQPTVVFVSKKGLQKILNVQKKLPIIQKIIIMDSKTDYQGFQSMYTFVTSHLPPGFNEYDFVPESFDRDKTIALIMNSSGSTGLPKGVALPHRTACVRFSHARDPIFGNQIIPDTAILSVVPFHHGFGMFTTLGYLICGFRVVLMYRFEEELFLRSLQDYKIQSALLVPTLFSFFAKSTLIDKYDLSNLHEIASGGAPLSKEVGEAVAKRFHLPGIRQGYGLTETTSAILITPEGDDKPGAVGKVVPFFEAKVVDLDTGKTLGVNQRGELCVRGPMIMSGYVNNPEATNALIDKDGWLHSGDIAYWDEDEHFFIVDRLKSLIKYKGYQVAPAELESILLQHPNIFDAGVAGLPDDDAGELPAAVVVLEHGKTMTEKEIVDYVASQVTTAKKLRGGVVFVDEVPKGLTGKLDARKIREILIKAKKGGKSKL

In the case of `C=CC(=O)NCNC(=O)C=C`, the compound was called inactive in experiment [1] and in experiment [12]. Besides, the Potency entry in [2], in [3], in [4], in experiment [5], in experiment [6] and in experiment [7] was “inactive” throughout. Further, the Potency result in experiment [8], in [9], in experiment [10], in experiment [11], in experiment [13] and in experiment [14] was “inactive” in each case. Further, the Potency entry in experiment [16], in experiment [17] and in experiment [18] was “inactive” each time. Further, the activity change, positive = activation in experiment [15] is 36.6% (active).
`O=C(CBr)Nc1ccc(Cl)cc1C(=O)c1ccccc1F`: the Potency result in experiment [2], in [3], in experiment [4], in [5], in experiment [19] and in experiment [7] was “inactive” in each case. In addition, the Potency entry in experiment [8], in experiment [20], in [9], in experiment [10], in experiment [11] and in [13] was “inactive” in each case. The Potency result in experiment [14], in [16], in [17] and in experiment [18] was “inactive” throughout. Further, the Potency in experiment [6] was 26.6 µM (active). For the same compound, the activity change, positive = activation in [15] is -13.3% [at 42.5 µM].
As to `O=C(O)CC(Cl)C(=O)O` (centres undefined), the Potency result in experiment [2], in experiment [3], in [4], in experiment [5], in [19] and in [6] was “inactive” each time. The Potency entry in [7], in experiment [8], in [20], in experiment [9], in experiment [10] and in experiment [11] was “inactive” throughout. The Potency result in experiment [13], in experiment [14], in experiment [16], in experiment [17] and in experiment [18] was “inactive” in each case. The result in experiment [12] was inactive. Also, the activity change, positive = activation in experiment [15] is 7%.
As to `OCCCBr`, the outcome in experiment [1] and in [12] was inactive. Also, the Potency result in experiment [2], in experiment [4], in [5], in experiment [19], in experiment [6] and in [7] was “inactive” throughout. For the same compound, the Potency result in experiment [20], in experiment [11], in [13], in experiment [14], in experiment [16] and in [17] was “inactive” each time. For the same compound, the Potency result in experiment [18] is “inactive”. Further, the activity change, positive = activation in experiment [15] was -6.8%.
Turning to `Cc1ccc(N)cc1C`, the Potency result in [2], in experiment [3], in experiment [4], in [5], in experiment [19] and in [7] was “inactive” throughout. Besides, the Potency result in [8], in [9], in [10], in [11], in experiment [13] and in [14] was “inactive” each time. In addition, the Potency result in experiment [16], in experiment [17] and in experiment [18] was “inactive” each time. Further, the Potency in experiment [6] is 4.9 µM (active); in experiment [20], 3.47 µM (active). In addition, the call in experiment [12] was inactive. The activity change, positive = activation in [15] is 19.9% (active).
As to `CCOc1nc(F)cc2nc(S(=O)(=O)Nc3c(Cl)cccc3Cl)nn12`, the Potency result in experiment [2], in [3], in experiment [4], in experiment [5], in experiment [19] and in experiment [6] was “inactive” throughout. The Potency result in [7], in experiment [9], in experiment [10], in [11], in experiment [16] and in [17] was “inactive” each time. For the same compound, the Potency entry in experiment [18] was “inactive”. The result in experiment [12] was inactive.
Consider `c1ccc(CN2CCNCC2)cc1`, for which the Potency result in [2], in [3], in [4], in experiment [5], in experiment [19] and in experiment [6] was “inactive” each time. Besides, the Potency entry in [7], in [9], in [10], in experiment [11], in experiment [13] and in experiment [16] was “inactive” in each case. Moreover, the Potency result in experiment [17] and in [18] was “inactive” each time. Further, the outcome in [12] was inactive.

Source of the values: PubChem BioAssay (Tox21).
